# Laboratory results taken from PubChem BioAssay (NCATS).
# Results filed as inconclusive are left out. Where a call stands in place of a potency, no number is given. Active and inactive are the calls of the source. Calls follow the shape of the dose curve; as a rule, active = well fitted inhibition curve with a large enough effect; inconclusive = small, poorly fitted or top-dose-only effect; inactive = flat fitted curve, though single readings scatter.
# Tests used:
# Experiment in all cases: qHTS profiling for inhibitors of Plasmodium falciparum proliferation (AID 504749); also: nearly all actives have a fitted effect of over 60% in size
# Settings in all cases: P. falciparum in erythrocytes, SYBR Green DNA, 72 h; series mostly up to 28.7 µM
# CP192 = system: CP192
# Summary of the method: (§1)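 Three-day growth assay of blood-stage parasites in erythrocytes (0.3% parasitemia, 2.5% hematocrit) at 37 C, 5% CO2, quantified by SYBR Green DNA staining after overnight detergent lysis.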
# CP194 = system: CP194
# Summary of the method: as §1
# CP201 = system: CP201
# Summary of the method: as §1
# CP203 = system: CP203
# Summary of the method: as §1
# CP211 = system: CP211
# Summary of the method: as §1
# CP215 = system: CP215
# Summary of the method: as §1
# CP217 = system: CP217
# Summary of the method: as §1
# CP237 = system: CP237
# Summary of the method: as §1
# CP238 = system: CP238
# Summary of the method: as §1
# CP247 = system: CP247
# Summary of the method: as §1
# Potency is read from the fitted curve at half-maximal effect.
SMILES,Potency (CP192),Potency (CP194),Potency (CP201),Potency (CP203),Potency (CP211),Potency (CP215),Potency (CP217),Potency (CP237),Potency (CP238),Potency (CP247)
COC(=O)C1=C(C)NC(C)=C(C(=O)OC(C)(C)CN(C)CCC(c2ccccc2)c2ccccc2)C1c1cccc([N+](=O)[O-])c1 (configuration not stated),9.53 µM (active),3.79 µM (active),6.01 µM (active),4.26 µM (active),4.78 µM (active),4.78 µM (active),3.16 µM (active),2.51 µM (active),3.98 µM (active),3.16 µM (active)
C[N+](C)(C)CCOC(=O)CCC(=O)OCC[N+](C)(C)C,inactive,inactive,inactive,inactive,inactive,inactive,inactive,inactive,inactive,inactive
O=C(O)CP(=O)(O)O,inactive,inactive,inactive,inactive,inactive,inactive,inactive,inactive,inactive,inactive
C[C@]12CCC(=O)C=C1CC[C@@H]1[C@@H]2CC[C@@]2(C)[C@H]1CC[C@]2(O)C(=O)CO,inactive,inactive,inactive,inactive,inactive,inactive,inactive,inactive,inactive,inactive
COCC(=O)O[C@]1(CCN(C)CCCc2nc3ccccc3[nH]2)CCc2cc(F)ccc2[C@@H]1C(C)C,5.36 µM (active),6.01 µM (active),8.49 µM (active),1.9 µM (active),4.26 µM (active),4.26 µM (active),2.51 µM (active),0.199 µM (active),4.47 µM (active),3.55 µM (active)
CCC(=O)c1ccc2c(c1)N(CCCN(C)C)c1ccccc1S2,inactive,–,–,–,–,–,–,–,–,–
CN=C(NC#N)NCCSCc1nc[nH]c1C,inactive,inactive,inactive,inactive,inactive,inactive,inactive,inactive,inactive,inactive
CCN(Cc1ccncc1)C(=O)C(CO)c1ccccc1 (configuration not stated),inactive,inactive,inactive,inactive,inactive,inactive,inactive,inactive,inactive,inactive
CCNC(=O)N1CCN(CCCC(c2ccc(F)cc2)c2ccc(F)cc2)CC1,7.57 µM (active),7.57 µM (active),7.57 µM (active),6.75 µM (active),5.36 µM (active),4.26 µM (active),1.12 µM (active),2.51 µM (active),3.16 µM (active),1 µM (active)
O=C(CCNNC(=O)c1ccncc1)NCc1ccccc1,inactive,inactive,inactive,inactive,inactive,inactive,inactive,inactive,inactive,inactive
CC(C(=O)O)c1ccc(CC2CCCC2=O)cc1 (configuration not stated),inactive,inactive,inactive,inactive,inactive,inactive,inactive,inactive,inactive,inactive
CC(=O)[C@@]1(O)CC[C@H]2[C@@H]3CCC4=CC(=O)CC[C@]4(C)[C@H]3CC[C@@]21C,inactive,inactive,inactive,inactive,inactive,inactive,inactive,inactive,inactive,inactive
CCn1cc(C(=O)O)c(=O)c2cc3c(cc21)OCO3,inactive,inactive,inactive,inactive,inactive,inactive,inactive,inactive,inactive,inactive
c1cnc(N2CCN(Cc3ccc4c(c3)OCO4)CC2)nc1,inactive,inactive,inactive,inactive,inactive,inactive,inactive,inactive,inactive,inactive
CCO/C([O-])=N/c1c[n+](N2CCOCC2)no1,inactive,inactive,inactive,inactive,inactive,inactive,inactive,inactive,inactive,inactive
Brc1c(NC2=NCCN2)ccc2nccnc12,inactive,inactive,inactive,inactive,inactive,inactive,inactive,inactive,inactive,inactive
CC(N=C(NC#N)Nc1ccncc1)C(C)(C)C (configuration not stated),inactive,inactive,inactive,inactive,inactive,inactive,inactive,inactive,inactive,inactive
Cc1cc(C)c(/C=C2\C(=O)Nc3ccccc32)[nH]1,inactive,inactive,inactive,inactive,inactive,inactive,inactive,inactive,inactive,inactive
CCN1CCC[C@H]1CNC(=O)c1c(O)c(Cl)cc(Cl)c1OC,inactive,inactive,inactive,inactive,inactive,inactive,inactive,inactive,inactive,inactive
Cc1nnc(SCC2=C(C(=O)O)N3C(=O)[C@@H](NC(=O)Cn4cnnn4)[C@H]3SC2)s1,inactive,inactive,inactive,inactive,inactive,inactive,inactive,inactive,inactive,inactive
CN1CCN(CC(=O)N2c3ccccc3C(=O)Nc3cccnc32)CC1,inactive,inactive,inactive,inactive,inactive,inactive,inactive,inactive,inactive,inactive
NC(=O)c1ncn([C@@H]2O[C@H](CO)[C@@H](O)[C@H]2O)c1O,inactive,inactive,inactive,inactive,inactive,inactive,inactive,inactive,inactive,inactive

SMILES,Potency (CP192),Potency (CP194),Potency (CP201),Potency (CP203),Potency (CP211),Potency (CP215),Potency (CP217),Potency (CP237),Potency (CP238),Potency (CP247)
CCc1cccc(N(C)C(N)=Nc2cccc3ccccc23)c1,inactive,–,–,–,–,–,–,–,–,–
C[N+](C)(C)CCOC(N)=O,inactive,inactive,inactive,inactive,inactive,inactive,inactive,inactive,inactive,inactive
CC(=O)OCC1=C(C(=O)O)N2C(=O)[C@@H](NC(=O)Cc3cccs3)[C@H]2SC1,inactive,inactive,inactive,inactive,inactive,inactive,inactive,inactive,inactive,inactive
C[N+](C)(C)CCCCCCCCCC[N+](C)(C)C,1.9 µM (active),2.13 µM (active),3.38 µM (active),1.69 µM (active),1.69 µM (active),4.26 µM (active),3.55 µM (active),3.16 µM (active),5.01 µM (active),5.01 µM (active)
CCCCNc1c(C(=O)OCC)c(C)nc2c1cnn2CC,inactive,inactive,inactive,inactive,inactive,inactive,inactive,inactive,inactive,inactive
CCCCOCCOCCOCc1cc2c(cc1CCC)OCO2,inactive,inactive,inactive,inactive,inactive,inactive,inactive,inactive,inactive,inactive
CCCN(CCC)CCc1cccc2c1CC(=O)N2,inactive,inactive,inactive,inactive,inactive,inactive,inactive,inactive,inactive,inactive
CN(C)CCCN1c2ccccc2Sc2ccccc21,inactive,–,–,–,–,–,–,–,–,–
Nc1c2c(nc3ccccc13)CCCC2O (configuration not stated),inactive,inactive,inactive,inactive,inactive,inactive,inactive,inactive,inactive,inactive
COc1ccc([C@@H]2Sc3ccccc3N(CCN(C)C)C(=O)[C@@H]2OC(C)=O)cc1,inactive,inactive,inactive,inactive,inactive,inactive,inactive,inactive,inactive,inactive
FC(F)(F)c1ccccc1-n1ccnc1,inactive,inactive,inactive,inactive,inactive,inactive,inactive,inactive,inactive,inactive
O=C(O)CN(CCOCCOCCN(CC(=O)O)CC(=O)O)CC(=O)O,inactive,inactive,inactive,inactive,inactive,inactive,inactive,inactive,inactive,inactive
NCCCNCCSP(=O)(O)O,inactive,inactive,inactive,inactive,inactive,inactive,inactive,inactive,inactive,inactive
Cc1nc2c([nH]1)c(=O)n(C)c(=O)n2Cc1ccco1,inactive,inactive,inactive,inactive,inactive,inactive,inactive,inactive,inactive,inactive
Cc1ccc(S(=O)(=O)NC(=O)NN2CCCCCC2)cc1,inactive,inactive,inactive,inactive,inactive,inactive,inactive,inactive,inactive,inactive
CCN(CC)CCCN(c1ccccc1)C1Cc2ccccc2C1,10.7 µM (active),7.57 µM (active),7.57 µM (active),–,12 µM (active),8.49 µM (active),5.62 µM (active),2.82 µM (active),11.2 µM (active),8.91 µM (active)
CCCOc1ccccc1-c1nc2n[nH]nc2c(=O)[nH]1,inactive,inactive,inactive,–,inactive,inactive,inactive,inactive,inactive,inactive
NC(=O)c1cn(Cc2c(F)cccc2F)nn1,inactive,inactive,inactive,–,inactive,inactive,inactive,inactive,inactive,inactive
CCCCCN(CCCCC)C(=O)C(CCC(=O)O)NC(=O)c1ccc(Cl)c(Cl)c1 (configuration not stated),inactive,inactive,inactive,–,inactive,inactive,inactive,inactive,inactive,inactive
CCN(CC)CCNC(=O)c1ccc(NC(C)=O)cc1,inactive,inactive,inactive,–,inactive,inactive,inactive,inactive,inactive,inactive
Cc1scc2c1N(C(=O)CN1CCN(C)CC1)c1ccccc1NC2=O,inactive,inactive,inactive,–,inactive,inactive,inactive,inactive,inactive,inactive
